Laboratory results published in PubChem BioAssay AID1159580 (chemical genetic matrix, 2015).
The campaign covered roughly 5,500 compounds. About 2,000 (36%) were called active. Not shown: some 18% with an inconclusive outcome. Rule as the data show it: active = normalized growth mostly below about 0.91 (no sharp cut-off); inconclusive = no clear call, values can overlap the other calls; inactive = mostly above about 0.92. This is one part of the list.

Assay: chemical genetic growth profiling, strain panel (AID 1159580);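 also: tested at 20 µM; growth read once vehicle control cultures reached saturation at 30 °C; 1 = growth at the plate median or of vehicle wells; lower values mean less growth of the strain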
Conditions: growth OD

Measured: normalized growth

OC[C@H]1O[C@@H](O[C@H]2[C@H](O)[C@@H](O)[C@@H](O)O[C@@H]2CO)[C@H](O)[C@@H](O)[C@@H]1O
inactive: S. cerevisiae deletion strains, locus YJR075W, strain HOC1, hits give low values 1.02 | S. cerevisiae deletion strains, locus YKL009W, strain mrt4, hits give low values 1.1 | S. cerevisiae deletion strains, locus YKL068W, hits give low values 1 | S. cerevisiae deletion strains, locus YKL085W, strain MDH1 (second series), hits give low values 1.04 | S. cerevisiae deletion strains, locus YKL085W, strain MDH1, hits give low values 1.04 | S. cerevisiae deletion strains, locus YKL160W, strain elf1, hits give low values 1.02 | S. cerevisiae deletion strains, locus YKL190W, strain CNB1, hits give low values 1.01 | S. cerevisiae deletion strains, locus YKR001C, strain vps1, hits give low values 1.02 | S. cerevisiae deletion strains, locus YKR026C, strain gcn3, hits give low values 0.992 | S. cerevisiae deletion strains, locus YKR091W, strain srl3, hits give low values 1 | S. cerevisiae deletion strains, locus YLL001W, strain dnm1, hits give low values 0.98 | S. cerevisiae deletion strains, locus YLL026W, hits give low values 0.994 | S. cerevisiae deletion strains, locus YLL041C, strain sdh2, hits give low values 1.02 | S. cerevisiae deletion strains, locus YLR027C, strain aat2, hits give low values 1.01 | S. cerevisiae deletion strains, locus YLR039C, strain RIC1, hits give low values 1.11 | S. cerevisiae deletion strains, locus YLR058C, strain SHM2, hits give low values 1.02 | S. cerevisiae deletion strains, locus YLR102C, strain apc9, hits give low values 1.02 | S. cerevisiae deletion strains, locus YLR113W, strain HOG1, hits give low values 1.06 | S. cerevisiae deletion strains, locus YLR221C, strain rsa3, hits give low values 0.98 | S. cerevisiae deletion strains, locus YLR258W, strain gsy2, hits give low values 1.01 | S. cerevisiae deletion strains, locus YLR262C, strain YPT6 (second series), hits give low values 1.04 | S. cerevisiae deletion strains, locus YLR262C, strain YPT6, hits give low values 1.05 | S. cerevisiae deletion strains, locus YLR268W, strain sec22, hits give low values 1.04 | S. cerevisiae deletion strains, locus YLR320W, strain mms22, hits give low values 0.997 | S. cerevisiae deletion strains, locus YLR330W, strain CHS5, hits give low values 1.02 | S. cerevisiae deletion strains, locus YLR342W, strain FKS1 (second series), hits give low values 1.09 | S. cerevisiae deletion strains, locus YLR342W, strain FKS1, hits give low values 1.01 | S. cerevisiae deletion strains, locus YLR357W, strain rsc2, hits give low values 0.975 | S. cerevisiae deletion strains, locus YLR370C, strain arc18, hits give low values 1.01 | S. cerevisiae deletion strains, locus YLR371W, strain rom2, hits give low values 1.01 | S. cerevisiae deletion strains, locus YLR384C, strain iki3, hits give low values 0.992 | S. cerevisiae deletion strains, locus YLR418C, strain cdc73, hits give low values 0.975 | S. cerevisiae deletion strains, locus YML016C, strain PPZ1, hits give low values 1.01 | S. cerevisiae deletion strains, locus YML032C, strain rad52, hits give low values 1 | S. cerevisiae deletion strains, locus YML120C, strain ndi1, hits give low values 1.01 | S. cerevisiae deletion strains, locus YML124C, strain tub3, hits give low values 1.01 | S. cerevisiae deletion strains, locus YMR058W, strain fet3, hits give low values 1 | S. cerevisiae deletion strains, locus YMR078C, strain ctf18, hits give low values 1.01 | S. cerevisiae deletion strains, locus YMR125W, strain sto1, hits give low values 0.993 | S. cerevisiae deletion strains, locus YMR129W, hits give low values 1.01 | S. cerevisiae deletion strains, locus YMR205C, strain PFK2, hits give low values 1.01 | S. cerevisiae deletion strains, locus YMR223W, strain ubp8, hits give low values 0.993 | S. cerevisiae deletion strains, locus YMR231W, strain pep5, hits give low values 0.992 | S. cerevisiae deletion strains, locus YMR263W, strain SAP30, hits give low values 1.01 | S. cerevisiae deletion strains, locus YMR307W, strain GAS1, hits give low values 1.07 | S. cerevisiae deletion strains, locus YNL067W, strain RPL9B, hits give low values 1.02 | S. cerevisiae deletion strains, locus YNL071W, strain lat1, hits give low values 1.02 | S. cerevisiae deletion strains, locus YNL153C, strain GIM3, hits give low values 1.01 | S. cerevisiae deletion strains, locus YNL183C, strain NPR1, hits give low values 0.968 | S. cerevisiae deletion strains, locus YNL209W, strain ssb2, hits give low values 1.01 | S. cerevisiae deletion strains, locus YNL233W, strain BNI4, hits give low values 1.01 | S. cerevisiae deletion strains, locus YNL248C, strain rpa49, hits give low values 0.98 | S. cerevisiae deletion strains, locus YNL250W, strain rad50, hits give low values 1.03 | S. cerevisiae deletion strains, locus YNL271C, strain bni1, hits give low values 1.02 | S. cerevisiae deletion strains, locus YNL298W, strain CLA4, hits give low values 0.999 | S. cerevisiae deletion strains, locus YNL307C, strain MCK1, hits give low values 1.02 | S. cerevisiae deletion strains, locus YNL322C, strain KRE1 (second series), hits give low values 0.996 | S. cerevisiae deletion strains, locus YNL322C, strain KRE1, hits give low values 1.02 | S. cerevisiae deletion strains, locus YNR049C, strain mso1, hits give low values 0.998 | S. cerevisiae deletion strains, locus YNR052C, strain pop2, hits give low values 1.01 | S. cerevisiae deletion strains, locus YOL006C, strain TOP1, hits give low values 1.15 | S. cerevisiae deletion strains, locus YOL012C, strain htz1 1.74 | S. cerevisiae deletion strains, locus YOL147C, strain pex11, hits give low values 1.01 | S. cerevisiae deletion strains, locus YOR001W, strain rrp6, hits give low values 0.988 | S. cerevisiae deletion strains, locus YOR061W, strain CKA2, hits give low values 1.03 | S. cerevisiae deletion strains, locus YOR069W, strain VPS5, hits give low values 1.01 | S. cerevisiae deletion strains, locus YOR070C, strain gyp1, hits give low values 1 | S. cerevisiae deletion strains, locus YOR080W, strain dia2, hits give low values 0.988 | S. cerevisiae deletion strains, locus YOR083W, strain WHI5, hits give low values 1.06 | S. cerevisiae deletion strains, locus YOR106W, strain vam3, hits give low values 1.04 | S. cerevisiae deletion strains, locus YOR136W, strain idh2, hits give low values 1.01 | S. cerevisiae deletion strains, locus YOR144C, strain elg1, hits give low values 1 | S. cerevisiae deletion strains, locus YOR184W, strain ser1, hits give low values 1.02 | S. cerevisiae deletion strains, locus YOR231W, strain MKK1, hits give low values 1 | S. cerevisiae deletion strains, locus YOR265W, strain rbl2, hits give low values 1 | S. cerevisiae deletion strains, locus YOR270C, strain vph1, hits give low values 1.13 | S. cerevisiae deletion strains, locus YOR290C, strain snf2, hits give low values 1.03 | S. cerevisiae deletion strains, locus YOR316C, strain cot1, hits give low values 1.02 | S. cerevisiae deletion strains, locus YPL051W, strain arl3, hits give low values 0.992 | S. cerevisiae deletion strains, locus YPL078C, strain atp4, hits give low values 1.01 | S. cerevisiae deletion strains, locus YPL106C, strain sse1, hits give low values 1.02 | S. cerevisiae deletion strains, locus YPL240C, strain hsp82, hits give low values 1 | S. cerevisiae deletion strains, locus YPL241C, strain CIN2, hits give low values 1 | S. cerevisiae deletion strains, locus YPL256C, strain CLN2, hits give low values 0.975 | S. cerevisiae deletion strains, locus YPR119W, strain clb2, hits give low values 1.01 | S. cerevisiae deletion strains, locus YPR141C, strain kar3, hits give low values 1 | S. cerevisiae deletion strains, locus YPR163C, strain tif3, hits give low values 1 | S. cerevisiae deletion strains, locus YPR167C, strain met16, hits give low values 1.02 | S. cerevisiae deletion strains, strain wtn01, hits give low values 1.06 | S. cerevisiae strains, strain wild type, hits give low values 1.02
